Measurements from PubChem BioAssay (NCI).
About 83,000 compounds went through this panel and 20% of them were active in at least one assay; those are over-represented in the sample as a whole.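 Interpretation: 100, growth as untreated; towards 0, rising growth inhibition; 0, no net growth; 0 to -100, cell death. Compounds scoring below 10 were considered active.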 Unmarked numbers belong to inactive results. Calls of active or inactive are those of the source.

Assays:
Experiment in all cases: NCI-60 one-dose screen, 48 h (100 = growth as untreated, 0 = no growth, -100 = all killed)
Conditions in all cases: 10 µM unless noted
[1] = tested on: NCI-H23 lung
[2] = tested on: NCI-H226 lung
[3] = tested on: NCI-H322M lung
[4] = tested on: HOP-62 NSCLC
[5] = tested on: NCI-H460 lung
[6] = tested on: HOP-92 NSCLC
[7] = tested on: NCI-H522 lung
[8] = tested on: A549/ATCC NSCLC
[9] = tested on: 786-0 renal
[10] = tested on: COLO 205 colon
[11] = tested on: DU-145 prostate
[12] = tested on: K-562 leukemia
[13] = tested on: MALME-3M melanoma
[14] = tested on: MDA-MB-231 breast
[15] = tested on: RXF 393 renal
[16] = tested on: SF-268 CNS
[17] = tested on: SF-295 CNS
[18] = tested on: SF-539 CNS
[19] = tested on: UACC-257 melanoma
[20] = tested on: M14 melanoma

SMILES: S=C(Nc1ccc(OCc2nc3ccccc3[nH]2)cc1)NC1CCCCC1
- growth [1]: 101%
- growth [2]: 105%
- growth [3]: 106%
- growth [4]: 95.1%
- growth [5]: 125%
- growth [6]: 109%
- growth [7]: 51.7%
- growth [8]: 105%
- growth [9]: 93%
- growth [10]: 110%
- growth [11]: 98.4%
- growth [12]: 108%
- growth [13]: 67.6%
- growth [14]: 100%
- growth [15]: 147%
- growth [16]: 106%
- growth [17]: 74.4%
- growth [18]: 79.5%
- growth [19]: 95.5%
- growth [20]: 105%

SMILES: C=C1CCC2C3(C)COC(c4ccc(F)cc4)OC3CCC2(C)C1C/C=C1/C(=O)OCC1O (stereo not given)
- growth [1]: -40.3% (active)
- growth [2]: -8.14% (active)
- growth [3]: 27%
- growth [4]: -3.79% (active)
- growth [5]: -39% (active)
- growth [6]: -43.7% (active)
- growth [7]: -80.7% (active)
- growth [8]: 9.65% (active)
- growth [9]: -89.2% (active)
- growth [10]: -50.6% (active)
- growth [11]: -41.4% (active)
- growth [12]: 11.9%
- growth [13]: -71.9% (active)
- growth [14]: -45.2% (active)
- growth [15]: -69.7% (active)
- growth [16]: 39.7%
- growth [17]: -8.06% (active)
- growth [18]: -85.5% (active)
- growth [19]: -62.6% (active)
- growth [20]: -68.1% (active)

SMILES: COc1ccc(C(=O)/C=C/c2ccc(OCc3ccccc3)c(OC)c2)cc1OC
- growth [1]: 27.1%
- growth [2]: 79.1%
- growth [3]: 15.7%
- growth [4]: 35.3%
- growth [5]: 5.57% (active)
- growth [6]: 38.3%
- growth [7]: 11.3%
- growth [8]: 14.4%
- growth [9]: 35.9%
- growth [10]: 51.5%
- growth [11]: 7.25% (active)
- growth [12]: 10.5%
- growth [13]: 71.5%
- growth [14]: 13%
- growth [15]: 24.2%
- growth [16]: 32.6%
- growth [17]: 25.8%
- growth [18]: -37.9% (active)
- growth [19]: 58.9%
- growth [20]: 62.3%

SMILES: COc1cc2c(c(OC)c1OC)C(=O)CC(c1cccc(NC(=O)c3cccc([N+](=O)[O-])c3)c1)O2 (stereo not given)
- growth [1]: 38.2%
- growth [2]: 38.4%
- growth [3]: 63.3%
- growth [4]: 47.9%
- growth [5]: 35.4%
- growth [6]: 17%
- growth [7]: -7.5% (active)
- growth [8]: 43.8%
- growth [9]: 59.7%
- growth [10]: 51.8%
- growth [11]: 26.9%
- growth [12]: 25.7%
- growth [13]: 33.5%
- growth [14]: 24.2%
- growth [15]: 43.6%
- growth [16]: 38.4%
- growth [17]: 44.6%
- growth [18]: 48.7%
- growth [19]: 44.1%
- growth [20]: 37.2%

SMILES: CCCCCCCCc1ccc(C(=O)Nc2ccc(C)cc2C(=O)O)cc1C
- growth [1]: 99.6%
- growth [2]: 89.4%
- growth [3]: 99.3%
- growth [4]: 96.2%
- growth [5]: 92.7%
- growth [6]: 99%
- growth [7]: -0.59% (active)
- growth [8]: 85.8%
- growth [9]: 104%
- growth [10]: 114%
- growth [11]: 105%
- growth [12]: 71.2%
- growth [13]: 96.5%
- growth [14]: 98.1%
- growth [15]: 109%
- growth [16]: 99.9%
- growth [17]: 73.6%
- growth [18]: 99.1%
- growth [19]: 95%
- growth [20]: 99.9%

SMILES: CCN(CC)c1ccnc(CNCCSC(c2ccccc2)(c2ccccc2)c2ccc(OC)cc2)c1
- growth [1]: -41.8% (active)
- growth [2]: -7.73% (active)
- growth [3]: 21.8%
- growth [4]: -10.2% (active)
- growth [5]: -87.3% (active)
- growth [6]: -30% (active)
- growth [7]: -67.8% (active)
- growth [8]: 2.36% (active)
- growth [9]: -50.8% (active)
- growth [10]: -74% (active)
- growth [11]: -25.3% (active)
- growth [12]: -23.6% (active)
- growth [13]: -92.5% (active)
- growth [14]: -45.5% (active)
- growth [15]: -26% (active)
- growth [16]: 4.54% (active)
- growth [17]: -93.7% (active)
- growth [18]: -95.8% (active)
- growth [19]: -45.3% (active)
- growth [20]: -74.7% (active)

SMILES: Cn1cc(-c2nnc(N)nc2-c2c[nH]c3ccc(F)cc23)c2cccnc21
- growth [1]: 53.7%
- growth [2]: 72.4%
- growth [3]: 71%
- growth [4]: 49.2%
- growth [5]: 18%
- growth [6]: 92.8%
- growth [7]: 20.4%
- growth [8]: 47.6%
- growth [9]: 47.2%
- growth [10]: 26.9%
- growth [11]: 80.2%
- growth [12]: 15.7%
- growth [13]: 44.8%
- growth [14]: 51.6%
- growth [15]: 65.4%
- growth [16]: 61%
- growth [17]: 25.6%
- growth [18]: 47.2%
- growth [19]: 72.7%
- growth [20]: 21.6%
